DUX4 inh = blocks DUX4-driven transcriptional activation | actives 0.8% (n = 37,000) | 293T-iDUX4 ZSCAN4-Gaussia luciferase reporter, 24 h; hits give low values | activity change, negative = inhibition, % (concentration not given with the values);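 active = mean inhibition of at least 10% in the main channel, exceeding the control channel by a set limit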
Large screens that a line does not name were inactive; ! = a repeat was not active. Only a selection was taken, and hits are over-represented in it overall.

O=C(Cc1ccccc1)N1CC(=O)N2[C@@H](CO)[C@@H](c3ccc(C#CCc4ccccc4)cc3)[C@@H]2C1	none
CCCC(=O)N1CC2(CCN(C(=O)CC3CC3)CC2)c2c(n(C)c3cc(OC)ccc23)[C@H]1CO	none
COc1ccc2c3c(n(C)c2c1)[C@H](CO)N(C)CC31CN(C(=O)c2ccccc2F)C1	DUX4 inh -32
C[C@H](CO)N1C[C@H](C)[C@H](CN(C)Cc2cccc(O)c2)OCc2ccccc2-c2c(n(C)c3ccccc23)C1=O	DUX4 inh -29
O=C(C[C@H]1CC[C@H]2[C@@H](COC[C@H](O)CN2CC2CCCCC2)O1)NCc1ccc(Cl)cc1	none
COc1ccc(C#Cc2ccc3c(c2)[C@@H]2[C@@H](CCN2C(C)=O)[C@@H](CO)N3)cc1	none
COc1cc(CN2CC3(CCN(C(=O)Nc4cccc(F)c4)CC3)c3c(n(C)c4cc(OC)ccc34)[C@H]2CO)cc(OC)c1	DUX4 inh -37
COc1ccc2c3c(n(C)c2c1)[C@H](CO)N(C(=O)c1cccnc1)CC31CCN(S(C)(=O)=O)CC1	none
C[C@@H](O)C#Cc1ccc([C@H]2[C@@H](CO)N3CCCCN(C(=O)c4ccc5c(c4)OCO5)C[C@H]23)cc1	DUX4 inh -32.2
CC(=O)N(C)C[C@H]1OCc2ccccc2-c2c(n(C)c3ccccc23)C(=O)N([C@H](C)CO)C[C@@H]1C	none
COC(=O)N(C)C[C@H]1OCc2cn(nn2)CCCC(=O)N([C@@H](C)CO)C[C@H]1C	none
OC[C@@H]1Nc2ccc(C#Cc3cccc(F)c3)cc2[C@H]2NCC[C@@H]12	none
COc1ccc2c3c(n(C)c2c1)[C@H](CO)N(C(=O)CN1CCOCC1)CC31CCN(C(C)=O)CC1	none
CN(C)C(=O)[C@H]1[C@H](CO)[C@H]2Cn3c(ccc(C4=CCCCC4)c3=O)[C@H]2N1Cc1ccc2c(c1)OCO2	none
O=C(C[C@@H]1CC[C@@H]2[C@H](COC[C@@H](O)CN2C(=O)Nc2cccc(Cl)c2)O1)NCC1CCCCC1	none
COc1ccccc1S(=O)(=O)N1C[C@@H]2N[C@H](C1)C2c1ccc(-c2ccncc2)cc1 (stereo partly specified)	none
N#Cc1ccc(-c2ccc(C3[C@@H]4CN(Cc5ccccc5F)C[C@H]3N4)cc2)cc1 (stereo partly specified)	DUX4 inh -43.6!
Cc1cccc(-c2ccc([C@H]3[C@@H](CO)N4CCCCN(S(=O)(=O)c5ccccc5F)C[C@@H]34)cc2)c1	none
COc1ccc([C@H]2CC=CC[C@H](C)Oc3ccccc3C(=O)N(C)[C@@H](C)C(=O)N2)c(OC)c1 (mixture of isomers)	none
COc1cc(CN2C[C@@H]3N[C@H](C2)C3c2ccc(-c3cncnc3)cc2)cc(OC)c1 (stereo partly specified)	none
COc1ccc2c3c(n(C)c2c1)[C@@H](CO)N(C(=O)c1ccccc1)CC31CN(C)C1	none
COc1cc(CN2CC3(CN(C(C)=O)C3)c3c([nH]c4cc(OC)ccc34)[C@H]2CO)cc(OC)c1	none
C[C@@H]1COCn2nncc2CC[C@@H](Cc2ccc(Cl)cc2)C(=O)N1	none
OC[C@H]1[C@H](c2ccc(C#Cc3ccccc3)cc2)[C@H]2CN(CC3CCOCC3)CCCCN21	none
C[C@H]1CN([C@@H](C)CO)C(=O)c2cc(C#CCC3CCCC3)cnc2O[C@@H]1CN(C)S(=O)(=O)c1cccs1	none
C[C@@H]1CN([C@H](C)CO)C(=O)Cc2cc(NC(=O)Cc3cn(C)c4ccccc34)ccc2O[C@H]1CN(C)Cc1ccc(C(F)(F)F)cc1	none
Cc1ccccc1S(=O)(=O)N1[C@H](C#N)[C@H](c2ccc(-c3ccccc3)cc2)[C@H]1CO	none
O=S(=O)(c1ccc(-c2ccccc2)cc1)N1C[C@@H]2N[C@H](C1)C2c1ccc(-c2ccncc2)cc1 (stereo partly specified)	DUX4 inh -33
COc1ccc2c3c(n(C)c2c1)[C@H](CO)N(CC1CC1)CC31CN(Cc2ccc(F)cc2)C1	none
O=S(=O)(Cc1ccccc1)N1CCCCN2[C@H](CO)[C@H](c3ccc(-c4ccc(F)cc4)cc3)[C@@H]2C1	none
CCS(=O)(=O)N1CC2(CN(C(=O)Nc3cccc(F)c3)[C@H](CO)c3c2c2ccc(OC)cc2n3C)C1	none
CCCNC(=O)C[C@H]1CC[C@@H]2[C@H](COC[C@@H](O)CN2C(=O)Nc2ccc3c(c2)OCO3)O1	none
COc1ccc2c3c(n(C)c2c1)[C@H](CO)N(C(=O)CN(C)C)CC31CN(C(=O)CN(C)C)C1	none
C[C@H](CO)N1C[C@H](C)[C@@H](CN(C)C(=O)c2ccc(F)cc2)OCc2ccccc2-c2c(n(C)c3ccccc23)C1=O	none
O=C(C[C@H]1CC[C@H]2[C@@H](COC[C@H](O)CN2CC2CCOCC2)O1)NCc1ccc(Cl)cc1	DUX4 inh -29
C[C@@H]1CN([C@H](C)CO)S(=O)(=O)c2ccc(-c3ccncc3)cc2O[C@H]1CN(C)C(=O)c1ccc2c(c1)OCO2	none
N#Cc1cccc(-c2ccc([C@H]3[C@H]4CN(S(=O)(=O)c5ccccc5)CCCCN4[C@H]3CO)cc2)c1	none
COc1ccc2c3c(n(C)c2c1)[C@H](CO)N(C(C)=O)CC31CN(C(=O)c2ccccc2)C1	DUX4 inh -30

Compound activity as filed in PubChem BioAssay.
